PubChem BioAssay (NCATS)
Results filed as inconclusive are left out. The source made the active and inactive calls. Unless noted, calls follow the shape of the dose curve; as a rule, active = well fitted curve in the direction sought with a large enough effect; inconclusive = small, poorly fitted or top-dose-only effect, or another doubt; inactive = no such curve, though single readings can be large; an effect the other way counts as inactive or inconclusive.

Assays:
[1] = target: Tumor susceptibility gene 101 protein (Homo sapiens) (UniProt Q99816); assay: qHTS Validation Assay for Iinhibitors of HIV-1 Budding by Blocking the Interaction of PTAP/TSG101 (AID 485342; calls by dose curve; also: 0% is about no effect)
In short: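 Tsg101 binding domain (10 uM final) in pH 7.5 HEPES/NaCl/Tween 20/EDTA/TCEP buffer was mixed with pin-transferred compounds, then FITC-labeled PTAP peptide (50 nM final) was added; after 20 min at r.t., fluorescence polarization was read.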

[2] = qHTS Validation Assay to Find Inhibitors of Chronic Active B-Cell Receptor Signaling (AID 485345; active = well fitted curve in the direction sought with a large enough effect in the main read-out, with a control signal flat, not every such curve was filed as active;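 also: 0% = untreated basal cells and 100% = 10 µM MG-132 proteasome inhibitor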)
In short: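 TMD8 ABC-DLBCL cells with dox-inducible green luciferase–IκBα fusion and red native luciferase; compounds 46 uM–3 nM, 4 h at 37C with doxycycline in 0.5% FBS IMDM. Green/red ratio normalized to basal and 10 uM MG-132.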

[3] = target: ATP-dependent 6-phosphofructokinase (Trypanosoma brucei brucei) (UniProt O15648); assay: qHTS Validation Assay to Find Inhibitors of T. brucei phosphofructokinase (AID 485368)
Sequence of ATP-dependent 6-phosphofructokinase (Trypanosoma brucei brucei) (O15648 whole entry, looked up): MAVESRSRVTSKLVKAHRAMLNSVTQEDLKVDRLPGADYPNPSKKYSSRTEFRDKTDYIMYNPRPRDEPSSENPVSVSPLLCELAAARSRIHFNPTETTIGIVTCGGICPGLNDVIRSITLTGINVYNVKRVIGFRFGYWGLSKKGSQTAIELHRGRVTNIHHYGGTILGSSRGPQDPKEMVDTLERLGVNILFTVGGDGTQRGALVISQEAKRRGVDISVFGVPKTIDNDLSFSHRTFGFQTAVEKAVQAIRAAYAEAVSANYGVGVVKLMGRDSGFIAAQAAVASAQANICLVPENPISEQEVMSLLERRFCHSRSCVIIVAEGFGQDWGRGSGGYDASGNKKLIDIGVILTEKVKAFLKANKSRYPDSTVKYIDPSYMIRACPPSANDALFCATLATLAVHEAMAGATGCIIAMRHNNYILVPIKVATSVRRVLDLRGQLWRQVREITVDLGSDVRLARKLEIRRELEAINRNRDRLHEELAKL
In short: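 Compounds (up to 57 uM, titration series) were pinned into substrate buffer, then 1.25 nM PFK added; after 45 min at room temperature, ADP product was quantified by ADP-Glo luminescence and concentration-response curves fitted.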

[4] = Quantitative high throughput screen for delayed death inhibitors of the malarial parasite plastid, 96 hour incubation (AID 488745);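 also: luciferase-expressing P. falciparum in erythrocytes at 2% hematocrit and 0.1% parasitemia; series mostly up to about 29 µM; % is scaled to controls: 0 for no effect and ±100 for the full control effect; nearly all actives have a fitted effect of over 70% in size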
In short: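 Infected erythrocytes were added to compound in Albumax-supplemented RPMI 1640 at 0.1% parasitemia and 2% hematocrit (final), incubated 96 h at 37 C under 5% CO2, then luciferase reagent was added and luminescence measured.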

[5] = Quantitative high throughput screen for delayed death inhibitors of the malarial parasite plastid, 48 hour incubation (AID 488752); also: % is scaled to controls: 0 for no effect and ±100 for the full control effect; nearly all actives have a fitted effect of over 65% in size
In short: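 Readout is firefly luciferase luminescence from a reporter integrated into the parasite genome, with lower signal taken as inhibited growth. Infected red cells (0.1% parasitemia, 2% hematocrit final) are cultured with compound for one 48 h cycle at 37 C.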

[6] = target: Thioredoxin reductase 1, cytoplasmic (Rattus norvegicus) (UniProt O89049); assay: qHTS Assay for Substrates of Mammalian Selenoprotein Thioredoxin Reductase 1 (TrxR1) (AID 488772);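 also: NADPH fluorescence in the first read after selenite addition and not the 8 min delta; series mostly up to about 57 µM; 0% is about no effect; a drop in NADPH fluorescence below the no-compound background marks a TrxR1 substrate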
In short: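 Quantitative HTS in Tris-HCl buffer at pH 7.5 with EDTA and Tween-20, using rat TrxR1, 400 uM NADPH and 400 uM selenite (final). A fall in initial NADPH fluorescence relative to background marked substrate behaviour.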

[7] = target: Thioredoxin reductase 1, cytoplasmic (Rattus norvegicus) (UniProt O89049); assay: qHTS Assay for Inhibitors of Mammalian Selenoprotein Thioredoxin Reductase 1 (TrxR1) (AID 488773);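 also: drop in NADPH fluorescence over an 8 min run after selenite addition; series mostly up to about 57 µM; % is scaled to controls: 0 for no effect and ±100 for the full control effect; nearly all actives have a fitted effect of over 40% in size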
In short: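 Steps: enzyme (90 nM) plus NADPH (400 uM final), 5 min at ~22 deg C; compound added, 15 min; selenite (400 uM final) added; fluorescence followed for 8 min. Concentration-response curves derived from the normalized delta values.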

[8] = target: M-phase phosphoprotein 8 (Homo sapiens) (UniProt Q99549); assay: qHTS Validation Assay for Inhibitors for MPP8 Chromodomain Interactions with Methylated Histone Tails (AID 488949);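 also: AlphaScreen signal from MPP8 chromodomain bound to biotinylated H3K9me3 peptide; top concentration of the series differs between compounds; % is scaled to controls: 0 for no effect and ±100 for the full control effect; nearly all actives have a fitted effect of over 55% in size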
Sequence of M-phase phosphoprotein 8 (Homo sapiens) (Q99549 whole entry, looked up): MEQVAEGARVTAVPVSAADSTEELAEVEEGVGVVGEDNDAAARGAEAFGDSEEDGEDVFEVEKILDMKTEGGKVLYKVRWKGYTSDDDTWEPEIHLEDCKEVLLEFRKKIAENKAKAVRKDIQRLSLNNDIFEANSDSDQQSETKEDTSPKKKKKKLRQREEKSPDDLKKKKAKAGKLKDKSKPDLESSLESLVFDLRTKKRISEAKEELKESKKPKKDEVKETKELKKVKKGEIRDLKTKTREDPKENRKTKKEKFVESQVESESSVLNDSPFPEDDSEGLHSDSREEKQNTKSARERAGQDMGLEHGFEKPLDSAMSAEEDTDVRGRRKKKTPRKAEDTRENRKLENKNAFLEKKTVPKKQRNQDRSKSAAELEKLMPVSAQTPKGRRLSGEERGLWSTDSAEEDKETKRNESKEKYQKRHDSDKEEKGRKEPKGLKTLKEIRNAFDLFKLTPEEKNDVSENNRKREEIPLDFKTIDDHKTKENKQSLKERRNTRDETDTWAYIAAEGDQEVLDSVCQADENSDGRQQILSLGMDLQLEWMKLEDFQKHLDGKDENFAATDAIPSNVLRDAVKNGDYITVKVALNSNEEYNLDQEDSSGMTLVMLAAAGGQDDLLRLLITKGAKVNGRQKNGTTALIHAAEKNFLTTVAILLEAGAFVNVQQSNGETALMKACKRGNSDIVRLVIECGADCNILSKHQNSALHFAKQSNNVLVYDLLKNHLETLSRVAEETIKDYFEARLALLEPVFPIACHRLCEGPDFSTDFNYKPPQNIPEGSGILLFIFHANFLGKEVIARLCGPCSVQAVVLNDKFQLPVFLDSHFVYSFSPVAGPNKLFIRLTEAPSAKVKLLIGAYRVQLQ
In short: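 MPP8 (50 nM) was preincubated with biotinylated H3(1-18)K9me3 peptide (50 nM) in PBS pH 7.4, 0.01% Tween-20 for 30 min at room temperature, then with compounds for 30 min; binding was detected by AlphaScreen.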

[9] = target: Chromobox protein homolog 1 (Homo sapiens) (UniProt P83916); assay: qHTS Validation Assay for Inhibitors of HP1-beta Chromodomain Interactions with Methylated Histone Tails (AID 488953);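 also: loss of AlphaScreen luminescence from HP1-beta binding biotinylated H3K9me3 peptide; series mostly up to about 110 µM; % is scaled to controls: 0 for no effect and ±100 for the full control effect; nearly all actives have a fitted effect of over 50% in size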
Sequence of Chromobox protein homolog 1 (Homo sapiens) (P83916 whole entry, looked up): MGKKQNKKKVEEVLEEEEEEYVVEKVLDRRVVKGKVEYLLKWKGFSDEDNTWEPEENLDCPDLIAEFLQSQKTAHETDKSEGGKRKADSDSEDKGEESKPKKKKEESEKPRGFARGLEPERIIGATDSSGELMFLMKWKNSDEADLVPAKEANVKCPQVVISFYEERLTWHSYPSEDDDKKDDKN
In short: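 50 nM HP1-beta + 50 nM biotin-H3(1-18)K9me3, PBS pH 7.4, 0.01% Tween-20, 30 min RT; compound added, 30 min RT; AlphaScreen beads 10 ug/mL final, 30 min dark; luminescence read.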

[10] = target: Methanococcus maripaludis chaperonin (MmCpn) (UniProt Q6LX38); assay: High-Throughput Screening for Modulators of Cytosolic Chaperonin Activity: MmCpn Primary Screen (AID 488978);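 also: 50 nM MmCpn enzyme hydrolysing 30 µM ATP at 37 °C; 0% is about no effect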
Sequence of Methanococcus maripaludis chaperonin (MmCpn) (Q6LX38 1-543): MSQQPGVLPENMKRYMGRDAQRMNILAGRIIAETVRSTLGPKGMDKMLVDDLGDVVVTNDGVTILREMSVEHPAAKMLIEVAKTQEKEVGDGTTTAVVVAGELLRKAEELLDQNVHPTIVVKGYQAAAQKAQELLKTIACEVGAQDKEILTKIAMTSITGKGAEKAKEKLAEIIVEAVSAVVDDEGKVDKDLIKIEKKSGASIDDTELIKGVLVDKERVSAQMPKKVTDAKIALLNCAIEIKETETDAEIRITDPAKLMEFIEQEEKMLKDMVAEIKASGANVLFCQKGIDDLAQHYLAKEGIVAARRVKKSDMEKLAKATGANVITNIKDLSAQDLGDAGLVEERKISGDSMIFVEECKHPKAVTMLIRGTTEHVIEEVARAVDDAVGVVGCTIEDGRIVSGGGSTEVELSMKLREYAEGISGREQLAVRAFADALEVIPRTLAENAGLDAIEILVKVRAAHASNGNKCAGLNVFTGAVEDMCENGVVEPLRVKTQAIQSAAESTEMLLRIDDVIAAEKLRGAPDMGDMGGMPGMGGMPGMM
In short: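 MmCpn (50 nM final) was preincubated with compound 5 min at RT, then 30 uM ATP (final) was added and the reaction ran 10 min at 37C. ADP produced was detected by Transcreener HTRF (ex 320 nm; em 590/665 nm).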

[11] = target: Transient receptor potential cation channel subfamily V member 1 (Homo sapiens) (UniProt Q8NER1); assay: HTS Assay for Compounds that Act as Enhancers of the Vanilloid Receptor 1 (AID 488979); also: 0% is about no effect
In short: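 TRPV1-expressing cells loaded with Fluo-8 calcium dye; compounds added and calcium influx read kinetically for 3 min (agonist phase), then capsaicin at EC20 added and read 2 min more for enhancement. Fluorescence ex 480/em 520 nm.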

[12] = target: Thyrotropin receptor (Homo sapiens) (UniProt P16473); assay: qHTS Assay for Antagonists of the Thyroid Stimulating Hormone Receptor (AID 488980); also: series mostly up to about 58 µM; 0% is about no effect
In short: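 HEK293 cells transfected with human TSHR, suspended in HEPES-buffered HBSS with 70 uM RO 20-1724, were treated with compounds plus TSH at EC80 (4 nM final). cAMP was measured by competitive HTRF (cryptate anti-cAMP antibody, cAMP-d2 acceptor).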

[13] = target: D(1A) dopamine receptor (Homo sapiens) (UniProt P21728); assay: HTS Assay for Allosteric Agonists of the Human D1 Dopamine Receptor: Primary Screen for Agonists (AID 488981); also: 0% is about no effect
Sequence of D(1A) dopamine receptor (Homo sapiens) (P21728 whole entry, looked up): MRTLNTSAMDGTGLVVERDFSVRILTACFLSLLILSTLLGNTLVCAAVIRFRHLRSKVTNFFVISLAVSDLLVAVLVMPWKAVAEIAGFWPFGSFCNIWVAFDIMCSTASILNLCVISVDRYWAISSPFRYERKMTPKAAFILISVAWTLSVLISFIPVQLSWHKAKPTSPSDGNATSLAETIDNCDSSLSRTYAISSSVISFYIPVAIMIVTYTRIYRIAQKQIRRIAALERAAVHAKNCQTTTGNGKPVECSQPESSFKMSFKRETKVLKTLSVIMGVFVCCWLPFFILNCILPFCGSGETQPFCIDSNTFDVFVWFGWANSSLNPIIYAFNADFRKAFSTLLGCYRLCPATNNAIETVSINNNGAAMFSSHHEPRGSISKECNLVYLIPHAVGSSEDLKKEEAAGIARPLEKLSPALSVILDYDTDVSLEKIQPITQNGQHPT
In short: (§1)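 Tetracycline-induced HEK293 T-REx cells force-coupled to calcium signalling were incubated overnight at 30 C and dye-loaded at room temperature. Calcium flux over 180 s after compound addition flagged agonists; a further 180 s read after EC20 dopamine flagged potentiators.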

[14] = target: D(1A) dopamine receptor (Homo sapiens) (UniProt P21728); assay: HTS Assay for Allosteric Agonists of the Human D1 Dopamine Receptor: Primary Screen for Potentiators (AID 488982); also: 0% is about no effect
In short: as §1

[15] = target: D(1A) dopamine receptor (Homo sapiens) (UniProt P21728); assay: HTS Assay for Allosteric Agonists of the Human D1 Dopamine Receptor: Primary Screen for Antagonists (AID 488983);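 also: calcium flux response to an EC80 dopamine challenge measured with no-wash dye; % is scaled to controls: 0 for no effect and ±100 for the full control effect; nearly all actives have a fitted effect of over 65% in size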
In short: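 Cells are induced with tetracycline and incubated overnight at 30 C, then loaded with calcium dye for 30 to 90 minutes at room temperature. Compound addition is followed by a 180 s read, then an EC80 dopamine addition and another 180 s read.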

[16] = target: ATP-dependent 6-phosphofructokinase (Trypanosoma brucei brucei) (UniProt O15648); assay: qHTS Assay to Find Inhibitors of T. brucei phosphofructokinase: hit validation (AID 492961);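 also: luminescence reports ADP formed as PFK phosphorylates fructose-6-phosphate with ATP; series mostly up to about 51 µM; % is scaled to controls: 0 for no effect and ±100 for the full control effect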
In short: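 Percent activity derived from corrected luminescence, normalized between 0x and 1x enzyme controls, then fitted to concentration-response curves. Conditions: 1.25 nM PFK, 0.1 mM ATP, 0.5 mM F6P, 45 min RT.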

[17] = Validation screen for small molecules that induce genotoxicity in human embryonic kidney (HEK293T) cells expressing luciferase-tagged ELG1 (AID 493106); also: 0% is about no effect
In short: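 Luminescence from an ELG1-luciferase fusion serves as the read-out, rising when genetic stress elevates ELG1 protein. HEK293T reporter cells (2,000 per well) received 23 nL compound, incubated 16 hr at 37 °C, then ONE-Glo for 30 min at room temperature.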

[18] = target: Thyrotropin-releasing hormone receptor (Homo sapiens) (UniProt P34981); assay: qHTS for Small Molecule Agonists and Allosteric Enhancers of Human TRH Receptor: Validation Screen for Agonists (AID 493127;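 active = calcium activation more than 3 SD above the typical response in the agonist read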;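 also: intracellular calcium rise by fluo-8 fluorescence before TRH EC20 addition; 0% is about no effect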); conditions: TRH receptor agonist cell assay; at 2 µM; stronger effect = higher value
Sequence of Thyrotropin-releasing hormone receptor (Homo sapiens) (P34981 whole entry, looked up): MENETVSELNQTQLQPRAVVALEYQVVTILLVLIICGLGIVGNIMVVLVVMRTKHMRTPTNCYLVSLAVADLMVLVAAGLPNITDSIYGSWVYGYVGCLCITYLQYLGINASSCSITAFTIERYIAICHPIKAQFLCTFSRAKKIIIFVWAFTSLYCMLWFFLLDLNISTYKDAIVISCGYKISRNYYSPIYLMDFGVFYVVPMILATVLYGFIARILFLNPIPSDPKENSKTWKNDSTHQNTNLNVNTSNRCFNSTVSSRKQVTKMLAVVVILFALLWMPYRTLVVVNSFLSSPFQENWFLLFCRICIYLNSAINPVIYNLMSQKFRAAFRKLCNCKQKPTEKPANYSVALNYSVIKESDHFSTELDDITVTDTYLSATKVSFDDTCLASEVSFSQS
In short: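 Cells 2000/well, 10% FCS, 18 h 33.5C/5% CO2 → fluo-8 Ca dye, RT 30 min–1.5 h → FDSS baseline 10 × 1 s → compound added → 230 cycles (1 s/cycle) agonist mode. TRH controls.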

[19] = Nrf2 qHTS screen for inhibitors: Validation (AID 493153; active = well fitted inhibition curve with a large enough effect in the main read-out, with a control signal flat, not every such curve was filed as active); conditions: viability change: measured here: cytotoxicity max response
In short: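 Luminescence from an ARE-firefly luciferase reporter in A549 cells gives Nrf2 inhibition; an earlier CellTiter-Fluor fluorescent read flags cytotoxicity. Cells in 5% FBS OPTI-MEM received compound dilution series for 18-24 h at 37°C.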

[20] = target: ATPase family AAA domain-containing protein 5 (Homo sapiens) (UniProt Q96QE3); assay: Validation screen for small molecules that inhibit ELG1-dependent DNA repair in human embryonic kidney (HEK293T) cells expressing luciferase-tagged ELG1 (AID 493107);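 also: cells co-treated with the DNA-damaging agent 5-fluorouridine alongside compound; series mostly up to about 46 µM; % is scaled to controls: 0 for no effect and ±100 for the full control effect; inhibitors lower the ELG1-luciferase luminescence signal; nearly all actives have a fitted effect of over 70% in size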
Sequence of ATPase family AAA domain-containing protein 5 (Homo sapiens) (Q96QE3 whole entry, looked up, the tested form may be a part): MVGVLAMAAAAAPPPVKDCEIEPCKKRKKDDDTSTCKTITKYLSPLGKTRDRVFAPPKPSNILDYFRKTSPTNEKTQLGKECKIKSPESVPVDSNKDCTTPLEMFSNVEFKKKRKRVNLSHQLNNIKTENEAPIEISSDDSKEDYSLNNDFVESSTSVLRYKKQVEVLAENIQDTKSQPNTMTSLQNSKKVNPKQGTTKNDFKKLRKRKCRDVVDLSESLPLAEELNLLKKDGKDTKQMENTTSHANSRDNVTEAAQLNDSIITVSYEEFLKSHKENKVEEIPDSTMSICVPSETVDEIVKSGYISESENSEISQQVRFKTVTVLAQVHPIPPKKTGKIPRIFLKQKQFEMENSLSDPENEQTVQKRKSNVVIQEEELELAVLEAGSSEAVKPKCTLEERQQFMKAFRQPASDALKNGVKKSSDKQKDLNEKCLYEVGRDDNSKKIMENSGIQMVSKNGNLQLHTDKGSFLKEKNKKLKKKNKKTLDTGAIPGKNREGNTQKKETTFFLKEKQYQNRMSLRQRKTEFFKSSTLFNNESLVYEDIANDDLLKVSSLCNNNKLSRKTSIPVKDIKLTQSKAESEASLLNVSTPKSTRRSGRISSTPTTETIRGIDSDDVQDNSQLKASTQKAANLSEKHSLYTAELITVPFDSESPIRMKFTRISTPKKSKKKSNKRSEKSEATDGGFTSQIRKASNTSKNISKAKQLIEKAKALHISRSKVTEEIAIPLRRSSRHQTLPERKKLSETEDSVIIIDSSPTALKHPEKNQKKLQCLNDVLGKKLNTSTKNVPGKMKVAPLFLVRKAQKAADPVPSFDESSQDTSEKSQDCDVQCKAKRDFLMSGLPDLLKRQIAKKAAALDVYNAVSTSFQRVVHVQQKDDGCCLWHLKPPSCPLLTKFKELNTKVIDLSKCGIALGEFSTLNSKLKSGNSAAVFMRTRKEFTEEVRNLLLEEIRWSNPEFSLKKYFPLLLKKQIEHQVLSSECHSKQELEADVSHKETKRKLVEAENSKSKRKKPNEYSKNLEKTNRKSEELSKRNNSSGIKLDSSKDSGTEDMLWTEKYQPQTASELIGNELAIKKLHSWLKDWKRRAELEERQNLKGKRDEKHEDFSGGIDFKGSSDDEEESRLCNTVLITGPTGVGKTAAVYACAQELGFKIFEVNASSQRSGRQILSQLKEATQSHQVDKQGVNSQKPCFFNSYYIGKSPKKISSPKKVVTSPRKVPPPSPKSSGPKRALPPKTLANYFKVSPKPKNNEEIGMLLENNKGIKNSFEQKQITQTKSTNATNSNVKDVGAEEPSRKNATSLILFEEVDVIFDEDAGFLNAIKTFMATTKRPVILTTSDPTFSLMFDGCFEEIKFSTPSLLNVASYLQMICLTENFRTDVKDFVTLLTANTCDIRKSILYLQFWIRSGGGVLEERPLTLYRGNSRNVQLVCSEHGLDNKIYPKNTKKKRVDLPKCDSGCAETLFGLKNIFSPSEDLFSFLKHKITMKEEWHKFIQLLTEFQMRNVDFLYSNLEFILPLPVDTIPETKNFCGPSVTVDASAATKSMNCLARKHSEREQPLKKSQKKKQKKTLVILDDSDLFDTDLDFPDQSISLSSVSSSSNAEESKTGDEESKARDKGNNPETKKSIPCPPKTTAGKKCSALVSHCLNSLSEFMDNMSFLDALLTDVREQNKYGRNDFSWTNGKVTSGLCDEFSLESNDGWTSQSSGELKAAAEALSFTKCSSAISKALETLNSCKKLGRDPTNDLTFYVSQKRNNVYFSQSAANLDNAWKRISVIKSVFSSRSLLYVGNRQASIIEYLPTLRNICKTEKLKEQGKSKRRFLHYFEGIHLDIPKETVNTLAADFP
In short: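 Luminescence from ONE-Glo, developed 30 min at room temperature, served as read-out of ELG1-luciferase levels. Beforehand, reporter HEK293T cells received 5-fluorouridine plus test compound for 16 hr at 37 °C.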

N[C@@H](Cc1cnc[nH]1)C(=O)O
0.846%: viability change [19]
inactive: outcome [1] | outcome [2] | Potency [3] | Potency [4] | Potency [5] | outcome [6] | outcome [7] | Potency [8] | Potency [9] | outcome [10] | outcome [11] | outcome [12] | Potency [13] | outcome [14] | Potency [15] | outcome [16] | outcome [17] | activation [18] 0.0625% | outcome [19]

CC[C@H](C)C(=O)O[C@H]1CCC=C2C=C[C@H](C)[C@H](CC[C@@H]3C[C@@H](O)CC(=O)O3)[C@H]21
-16.9%: viability change [19]
inactive: outcome [1] | Potency [3] | outcome [6] | outcome [7] | Potency [8] | Potency [9] | outcome [10] | Potency [13] | Potency [15] | Potency [20] | outcome [19]

C[N+]1(CCCCC[N+]2(C)CCCC2)CCCC1
inactive: outcome [1] | outcome [2] | Potency [3] | Potency [5] | outcome [6] | outcome [7] | Potency [8] | Potency [9] | outcome [10] | outcome [11] | outcome [12] | Potency [13] | outcome [14] | Potency [15] | outcome [17] | Potency [20] | activation [18] 0.75% | outcome [19]
1.12%: viability change [19]

O=C(O)c1cc2cc(Cc3cccnc3)ccc2o1
0.85%: viability change [19]
inactive: outcome [1] | outcome [2] | Potency [3] | Potency [4] | Potency [5] | outcome [6] | outcome [7] | Potency [8] | Potency [9] | outcome [10] | outcome [11] | outcome [12] | Potency [13] | outcome [14] | Potency [15] | outcome [17] | Potency [20] | activation [18] 1.38% | outcome [19]

C[C@@H]1C(=O)NC2=Nc3cccc(Cl)c3CN21
3.84%: viability change [19]
inactive: outcome [1] | outcome [2] | Potency [4] | Potency [5] | outcome [6] | outcome [7] | Potency [8] | Potency [9] | outcome [10] | outcome [11] | outcome [12] | Potency [13] | outcome [14] | Potency [15] | outcome [16] | outcome [17] | Potency [20] | activation [18] 1.06% | outcome [19]

CC(C)(CO)[C@@H](O)C(=O)NCCCO
inactive: outcome [16]

CC(=O)O[C@H]1C[C@@H]2CC[C@@H]3[C@H](CC[C@@]4(C)[C@H]3C[C@H]([N+]3(C)CCCCC3)[C@@H]4OC(C)=O)[C@@]2(C)C[C@@H]1[N+]1(C)CCCCC1
-0.593%: viability change [19]
inactive: outcome [1] | outcome [2] | Potency [3] | outcome [6] | outcome [7] | Potency [8] | Potency [9] | outcome [10] | Potency [13] | outcome [14] | Potency [15] | outcome [17] | Potency [20] | outcome [19]

CCOC(=O)c1cccc(N)c1
inactive: outcome [16]
